Screens from PubChem BioAssay.
Dicer inh: human Dicer pre-microRNA cleavage inhibition; cat-ELCCA pre-miR-21 Dicer processing, chemiluminescence; stronger effect = higher value; Q9UPY3; AID 1347074; z-score at 25 µM; hit rate 6% among 47,000; in the data active means z-score above about 3, passing the limit was not always enough;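 further: plate controls were vehicle for no effect and no enzyme for full effect; higher signal means more uncleaved substrate so more Dicer inhibition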
* = called active by the depositor. This is one part of a sample in which hits are shown more often than they occur.

SMILES	Dicer inh
O=C(Nc1cccc2cccnc12)c1cccs1	-1.1
CCOC(=O)CSc1nc(-c2ccccc2)cn1-c1ccccc1	0.37
O=C(Nc1ccc2ccccc2n1)c1ccccc1Cl	3.2*
CC(C)(CC(=O)O)CC(=O)N1CCCN(c2c(Cl)cncc2Cl)CC1	1.9
CC/C(=C(/CC)c1ccc(O)cc1)c1ccc(O)cc1	6.1
C=CCN(C(=O)c1cccc(C)c1)c1ccccc1C(=O)NCC(=O)OCC	0.01
O=C1C2C3c4ccccc4C(C(=O)O)(c4ccccc43)C2C(=O)N1c1ccccc1 (centres undefined)	0.12
COC(=O)c1scc(C)c1NC(=O)C(Cl)Cl	-0.76
Oc1ccccc1Nc1nc(NCc2ccccc2)c2ccccc2n1	2.4
Cc1nc(C)c(-c2csc(Nc3cccc(O)c3)n2)s1	-1.1
COc1ccccc1N=C1SCC(=O)N1Cc1ccco1	4*
CCCc1cc2c(c(N)n1)c(=O)oc1ccccc12	-0.55
COC(Cn1c(SCC(=O)c2ccccc2)nnc1-c1ccc(Cl)cc1)OC	0.45
Cc1ccc(C)c(Oc2coc3cc(OCC(=O)OCC(C)C)ccc3c2=O)c1	1.9
COc1ccc2nc(Nc3nc(C)cc(-c4ccccc4)n3)nc(C)c2c1	-1.5
Cc1ccc(S(=O)(=O)Nc2ccc(N(C)C)cc2)cc1	3.8*
COc1ccc(-c2nnc3c4ccccc4c(C)nn23)cc1S(=O)(=O)NC(C)C	5*
C=CCn1cnnc1C(CCC(C)C)CC(C)(C)O (centres undefined)	3.8*
O=S(=O)(Nc1ncccn1)c1ccc(F)cc1	-1.4
CCCOC(=O)C1=C(C)Nc2nnnn2C1c1cc(Br)ccc1OCCC (centres undefined)	1.8
Cc1ccc(-n2nc(-c3ccc(N)cc3)cc2N)cc1	-3.2
CCC(Nc1nc(-c2ccccc2)nc2ccccc12)C(=O)O (centres undefined)	-1.1
CC(C)CC(C)c1cc(N)nc2nc3ccccc3n12 (centres undefined)	1.8
NNC(=O)Nc1ccc(C(F)(F)F)cc1Cl	0.71
Cc1ccccc1CN1C(=O)C(O)(CC(=O)c2cccnc2)c2cc(Cl)ccc21 (centres undefined)	2.4
SMILES	Dicer inh
CSc1sc(C(=O)NC(C)(C)C)c(-c2ccc(Cl)cc2)c1C#N	-3.2
CC(=O)Nc1ccc2oc(-c3ccc(C#N)cc3)cc(=O)c2c1	7.8
COc1cccc(-c2cc(N)n(-c3c(Cl)cc(Cl)cc3Cl)n2)c1	-0.15
CCOc1cc(C2Nc3ccccc3NC3=C2C(=O)CC(c2ccccc2)C3)cc(Cl)c1O (centres undefined)	1.1
O=C(Nc1ncn[nH]1)c1ccccc1O	-0.2
O=C1CC(Nc2ccccc2)C=C1Nc1ccccc1 (centres undefined)	-0.09
CSc1scc2c1/C(=N/OC(=O)Nc1ccccc1)CC(C)(C)C2	-2.1
COc1ccc2nc(-c3ccccc3)cc(NCCN(C)C)c2c1	0.42
CCN(C(=Nc1ccc(Cl)cc1)SC)c1ccccc1	3.4*
Cc1cc(C(F)(F)F)nn1CC(=O)Nc1sc2c(c1C#N)CCCC2	-0.6
NNC(=O)CN1C(=O)CSc2ccc(C(F)(F)F)cc21	6.2*
Cc1ccc(CNC(=O)Nc2ccc(F)cc2F)n1C	1.2
S=c1[nH]nc(Cc2ccccc2)n1C1CCCCC1	0.77
C=C1SC(Nc2cccc(Cl)c2)=NC1(C)C	0.2
CN(/N=C/c1ccccc1Cl)c1ncc(C(F)(F)F)cc1Cl	-0.08
O=C(O)CC(Sc1ccc(Cl)cc1)C(=O)O (centres undefined)	0.26
CC(=O)Oc1ccc(C2C(C(=O)OC(C)C)=C(C)N=C3SCCC(=O)N32)cc1 (centres undefined)	-0.7
Cc1cccc(-n2c(=O)[nH][nH]c2=S)c1	-0.28
CS(=O)(=O)Nc1ccc(S(=O)(=O)Nc2ncccn2)cc1	-4.6
O=C(Nc1ccccc1F)c1ccc([N+](=O)[O-])o1	-0.41
CC(C)c1ccc(C2C(C#N)=C(N)Oc3cc(O)ccc32)cc1 (centres undefined)	4.9*
C=CCn1c(NCc2ccc(N(CC)CC)cc2)nc2ccccc21	2.3
N/C(=N\S(=O)(=O)c1cc(Cl)sc1Cl)c1ccc(Cl)cc1	1.4
CC1CCN(c2nc3ccccc3nc2SCC(=O)N2CCOCC2)CC1	3.9*
C=CCOC(=O)c1sc(N2C(=O)c3oc4ccc(C)cc4c(=O)c3C2c2ccc(O)cc2)nc1C (centres undefined)	3.3*
SMILES	Dicer inh
CC(C)(C)SC(=S)SCC(=O)c1ccc(Cl)cc1	-2.7
CC1C/C(=N\NC(N)=S)c2cc(Cl)ccc2S1 (centres undefined)	-1
Cc1ccccc1N=Nc1c(C)[nH][nH]c1=O	0.68
CC1(C)OC(=O)C([C@@H]2C3C4CC5C6C4CC3C6C52)C(=O)O1 (some centres undefined)	-0.08
O=S(=O)(c1ccc2ccccc2c1)N1CCN(Cc2cc(Br)ccc2O)CC1	4.1*
CN(Cc1ccccc1)S(=O)(=O)Cc1ccccc1	0.64
Cc1cccc(NC(=S)NNC(=O)NNC(=S)Nc2cccc(C)c2)c1	1.6
